Laboratory results from PubChem BioAssay (EPA / NIEHS).
Active and inactive are the calls of the source. Rule for the calls: active = hit-call score of the fitted dose curve at least 0.9, where 1 is the maximum; inactive = score below 0.9.

Experiment: CCTE_Mundy_HCI_hNP1_Casp3_7: CCTE's Caspase-Glo 3/7 Assay in human neuroprogenitor cells for Apoptosis, Mundy Lab (AID 2284240)
Outline: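 Neuroepithelial-lineage stem cells from WA09 embryonic cells were treated with chemicals after 40–44 h of culture. Twenty-four hours later, caspase-3/7 activation was detected luminescently after a 30 min room-temperature reagent step, with DMSO as baseline.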
In the case of `O=S(=O)(O)CCC(F)(F)C(F)(F)C(F)(F)C(F)(F)C(F)(F)C(F)(F)C(F)(F)C(F)(F)F`, the outcome is reported as “inactive”. With `OCCCCC(F)(F)C(F)(F)C(F)(F)C(F)(F)F` the outcome was “inactive”. For `O=C(O)C(F)(F)C(F)(F)C(F)(F)OC(F)(F)F`, the outcome was “inactive”. For `C=CC(=O)OCC(F)(F)C(F)(F)C(F)(F)COC(=O)C=C`, the outcome was “inactive”. With `NC(O)(C(F)(F)F)C(F)(F)F` the outcome was “inactive”. In the case of `NC(=O)C(F)(F)C(F)(F)C(F)(F)C(F)(F)C(N)=O`, the outcome is reported as “inactive”. For `OCCCC(F)(F)C(F)(F)C(F)(F)C(F)(F)C(F)(F)C(F)(F)C(F)(F)C(F)(F)F`, the outcome was “inactive”. With `CCN(CCO)S(=O)(=O)C(F)(F)C(F)(F)C(F)(F)C(F)(F)C(F)(F)C(F)(F)C(F)(F)C(F)(F)F` the outcome was “inactive”. With `NC(=O)C(F)(F)C(F)(F)C(F)(F)C(F)(F)C(F)(F)C(F)(F)C(F)(F)F` the outcome was “inactive”.
